According to PubChem BioAssay (NCATS):
Inconclusive results are not listed. Values without a mark were called inactive. Active and inactive are the calls of the source. The call rests on the fitted dose curve; in most records, active means well fitted cell-killing curve with a large enough effect; inconclusive means small, poorly fitted or top-dose-only effect, or effect the other way; inactive means no such curve, though single readings can be large or run the other way.

Key:
[1] = Viability qHTS for spleen associated tyrosine kinase inhibitor (SYKi) naive MV4-11 cells (AID 1963823); conditions: MV4-11 AML viability, CellTiter-Glo luminescence, 72 h; series mostly up to 45 µM; further: nearly all actives have a fitted effect of over 40% in size
Method in brief: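 Viability of MV4-11 AML cells lacking prior SYK inhibitor exposure is scored by CellTiter-Glo luminescence following 72 hr compound incubation at 37 C, 5% CO2, seeded at 500 cells per well.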

[2] = Viability qHTS for spleen associated tyrosine kinase inhibitor (SYKi) drug resistant MV4-11 cells (AID 1963824); conditions: SYKi-resistant MV4-11 viability, CellTiter-Glo, 72 h; series mostly up to 45 µM; further: nearly all actives have a fitted effect of over 35% in size
Method in brief: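 SYK inhibitor-resistant MV4-11 AML cells, 500 per well, added to predispensed compounds and incubated 72 hr at 37 C, 5% CO2. Viability measured by CellTiter-Glo luminescence after 10 min at room temperature.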
Potency means the concentration at half of the fitted maximal effect.

| Compound | Potency [1] | Potency [2] | viability (% of control) [1] | viability, % of control [2] |
| --- | --- | --- | --- | --- |
| CC1(C)CC[C@]2(C(=O)O[C@@H]3O[C@H](CO)[C@@H](O)[C@H](O)[C@H]3O)CC[C@]3(C)C(=CCC4[C@@]5(C)C[C@@H](O)[C@H](O)[C@@](C)(CO)C5CC[C@]43C)C2C1 (some centres undefined) | inactive | inactive |  |  |
| COc1cc(Nc2nc3c(s2)CCCC3c2ccc(F)cc2)ccc1-n1cnc(C)c1 (centres undefined) | 3.66 µM (active) | 4.61 µM (active) |  |  |
| CCN1/C(=C/C(C)=O)Sc2ccc(OC(C)=O)cc21 | 7.31 µM (active) | 10.3 µM (active) |  |  |
| C=C1C(=O)O[C@@H]2/C=C(\CO)CC/C=C(/C=O)C[C@@H](O)[C@@H]12 | 3.66 µM (active) | 2.06 µM (active) |  |  |
| C[C@@H]1O[C@@H](O[C@H]2[C@H](OC(=O)C34CCC(C)(C)CC3C3=CCC5C6(C)CC(O)C(O[C@@H]7O[C@H](CO)[C@@H](O)[C@H](O)[C@H]7O)C(C)(C(=O)O)C6CCC5(C)C3(CO)CC4)O[C@H](C)[C@H](O)[C@@H]2O)[C@H](O)[C@H](O)[C@H]1O[C@@H]1OC[C@@H](O)[C@H](O)[C@H]1O (some centres undefined) |  |  | 87% [at 9.25 µM] | 109% [at 9.25 µM] |
| CN1C(=O)c2ccccc2NC(=O)[C@]12O[C@@H]2c1cccc(O)c1 | inactive | inactive |  |  |
| CC1(C)CC[C@]2(C(=O)O[C@@H]3O[C@H](CO[C@@H]4O[C@H](CO)[C@@H](O)[C@H](O)[C@H]4O[C@@H]4O[C@H](CO)[C@@H](O)[C@H](O)[C@H]4O)[C@@H](O)[C@H](O[C@@H]4O[C@H](CO)[C@@H](O)[C@H](O)[C@H]4O)[C@H]3O)CC[C@]3(C)C(=CCC4[C@@]5(C)CC[C@@H](O)[C@@](C)(C(=O)O[C@@H]6O[C@H](CO)[C@@H](O)[C@H](O)[C@H]6O)C5CC[C@]43C)[C@@H]2C1 (some centres undefined) |  |  | 73.4% [at 9.25 µM] | 80.3% [at 9.25 µM] |
| COc1cc(C2OCC3(O)C(c4ccc(O[C@@H]5O[C@H](CO)[C@@H](O)[C@H](O)[C@H]5O)c(OC)c4)OCC23O)ccc1O (some centres undefined) | inactive | inactive |  |  |
| Cc1nnsc1C(=O)Nc1ccc(-n2nc(C(F)(F)F)cc2C(F)(F)F)cc1 | 18.4 µM (active) | 16.4 µM (active) |  |  |
| COc1cc2c(NC3CCN(C(C)C)CC3)nc(N3CCC(F)(F)CC3)nc2cc1OCCCN1CCCC1 | 5.17 µM (active) | 2.91 µM (active) |  |  |
| O=C(Nc1ccc(Cl)cc1F)c1ccccc1O | 9.2 µM (active) | 7.31 µM (active) |  |  |
| Cc1ncc(CCCN(C)C)cc1Nc1ncc2c(n1)-c1ccc(C(F)(F)F)cc1NC(=S)C2 | 0.0517 µM (active) | 0.0206 µM (active) |  |  |
| C/C=C(\C)C(=O)O[C@@H]1CC2[C@@H](CC=C3C[C@@H](O[C@H]4C[C@H](OC)[C@H](O[C@H]5C[C@H](OC)[C@H](O[C@@H]6O[C@H](C)[C@@H](O[C@H]7C[C@H](OC)[C@H](O[C@@H]8O[C@H](CO)[C@@H](O)[C@H](O)[C@H]8O)[C@@H](C)O7)[C@H](OC)[C@H]6O)[C@@H](C)O5)[C@@H](C)O4)CC[C@@]32C)[C@@]2(O)CC[C@H](C(C)=O)[C@@]12C (some centres undefined) |  |  | 53.3% [at 9.25 µM] | 61.7% [at 9.25 µM] |
| COc1ccc(-c2cnc3ccc(NCc4ccc(S(N)(=O)=O)cc4)nn23)cc1OC | 0.92 µM (active) | 1.64 µM (active) |  |  |
| COc1c(C)c(OCC(O)C(C)(C)O)cc2c1CNC2=O (centres undefined) | inactive | inactive |  |  |
| C=C1C(=O)O[C@H](CCC)[C@H]1C(=O)O | inactive | inactive |  |  |
| CC1=COC(OC2OC(CO)C(O)C(O)C2O)C2C(CO)CC(OC(=O)/C=C/c3ccc(O)cc3)C12 (centres undefined) | inactive | inactive |  |  |
| CC(C)(O)CC(CO)NC(=O)CC(O)CC(=O)Cc1ccccc1 (centres undefined) | inactive | inactive |  |  |
| COc1cc(/C=C/C(=O)O[C@@H]2O[C@H](CO)[C@@H](O)[C@H](O)[C@H]2O)ccc1O | inactive | inactive |  |  |
| CC(/C=C/C1(O)C2(C)COC1(C)CC(=O)C2)O[C@@H]1O[C@H](CO)[C@@H](O)[C@H](O)[C@H]1O (some centres undefined) | inactive | inactive |  |  |
| CC(=O)O[C@H]1CC(C)(C)CC2[C@]13CO[C@@]21CCC2[C@@]4(C)CC[C@H](O[C@@H]5OC[C@H](O[C@@H]6O[C@H](CO)[C@@H](O)[C@H](O)[C@H]6O[C@@H]6OC[C@@H](O[C@@H]7O[C@H](CO)[C@@H](O)[C@H](O)[C@H]7O)[C@H](O)[C@H]6O)[C@H](O)[C@H]5O[C@@H]5O[C@H](CO)[C@@H](O)[C@H](O)[C@H]5O)[C@@](C)(CO)C4CC[C@@]2(C)[C@]1(C)C[C@H]3O (some centres undefined) | 1.55 µM (active) | 1.23 µM (active) |  |  |
| COc1ccccc1-c1cc(Nc2cccc(CS(N)(=O)=O)c2)ncn1 | 9.2 µM (active) | 8.2 µM (active) |  |  |
| NCCCC[C@H](NC(=O)[C@@H]1Cc2ccccc2CN1C(=O)CCC(=O)c1ccccc1)C(=O)NCC(c1ccccc1)c1ccccc1 | 20.6 µM (active) | 13 µM (active) |  |  |
| c1ccc2c(-c3cnn4cc(-c5ccc(OCCN6CCOCC6)cc5)cnc34)ccnc2c1 | 1.02 µM (active) | 1.44 µM (active) |  |  |

| Compound | Potency [1] | Potency [2] | viability (% of control) [1] | viability, % of control [2] |
| --- | --- | --- | --- | --- |
| C=C(C(=O)OC)C1C(O)CC2(C)C(O)CCC(=O)C2C1O (centres undefined) | inactive | inactive |  |  |
| O=C(C[C@@H]1C(C(=O)O)=CO[C@@H](O[C@@H]2O[C@H](CO)[C@@H](O)[C@H](O)[C@H]2O)/C1=C\CO)OCCc1ccc(O)c(O)c1 | inactive | inactive |  |  |
| CC1(C)CCC2(C(=O)OC3OC(CO)C(O)C(O)C3O)CCC3(C)C(=CCC4C5(C)CCC(OC6OC(C(=O)O)C(OC7OC(CO)C(O)C(O)C7O)C(OC7OC(CO)C(O)C(O)C7O)C6O)C(C)(C)C5CCC43C)C2C1 (centres undefined) |  |  | 77.9% [at 9.25 µM] | 109% [at 9.25 µM] |
| O=C(Nc1nc2ccc([N+](=O)[O-])cc2s1)C1CCCCC1 | 20.6 µM (active) | 18.4 µM (active) |  |  |
| N#Cc1ccc(Nc2nc(-c3ccc(O)cc3O)cs2)cc1C(F)(F)F | 5.17 µM (active) | 4.61 µM (active) |  |  |
| COC(=O)c1ccc(OC)cc1O[C@@H]1O[C@H](CO[C@@H]2OC[C@@H](O)[C@H](O)[C@H]2O)[C@@H](O)[C@H](O)[C@H]1O | inactive | inactive |  |  |
| CC(C)C[C@@H](N)C(=O)O | inactive | inactive |  |  |
| Cc1cn(-c2cc(NC(=O)c3ccc(C)c(Nc4nccc(-c5cnccn5)n4)c3)cc(C(F)(F)F)c2)cn1 | inactive | inactive |  |  |
| CC1(C)CC[C@]2(C(=O)O[C@@H]3O[C@H](CO)[C@@H](O)[C@H](O)[C@H]3O)CC[C@]3(C)C(=CCC4[C@@]5(C)C[C@@H](O)[C@H](O)C(CO)(CO)C5CC[C@]43C)C2[C@@H]1O (some centres undefined) | inactive | inactive |  |  |
| CC1OC(OC2C(C)OC(OC3C(O)C(CO)OC(O[C@H]4CC[C@@]5(C)C(CC[C@]6(C)C5CC=C5C7[C@@H](C)[C@H](C)CC[C@]7(C(=O)O)CC[C@]56C(=O)O)C4(C)C)C3O)C(O)C2O)C(O)C(O)C1O (some centres undefined) |  |  | 75.5% [at 9.25 µM] | 78.3% [at 9.25 µM] |
| NC(=O)c1cnc(NCCc2ccc(O)c(Cl)c2)nc1NCc1ccccc1 | 0.0231 µM (active) | 0.0259 µM (active) |  |  |
| CCCCCCc1cccc(NC(=O)[C@H](N)CCP(=O)(O)O)c1 |  |  | 90.5% [at 9.25 µM] | 99.2% [at 9.25 µM] |
| O=C1NC(=O)C(c2cn3c4c(cccc24)CCC3)C1c1c[nH]c2ccccc12 (centres undefined) | 0.92 µM (active) | 0.92 µM (active) |  |  |
| CC1(C)CC[C@]23CO[C@@]4(CCC5[C@@]6(C)CC[C@H](O[C@@H]7OC[C@H](O[C@@H]8O[C@H](CO)[C@@H](O)[C@H](O)[C@H]8O[C@@H]8OC[C@@H](O)[C@H](O)[C@H]8O)[C@H](O)[C@H]7O[C@@H]7O[C@H](CO)[C@@H](O)[C@H](O)[C@H]7O)[C@@](C)(CO)C6CC[C@@]5(C)[C@]4(C)C[C@H]2O)[C@@H]3C1 (some centres undefined) | 2.19 µM (active) | 3.9 µM (active) |  |  |
| COc1cc(/C=C/CO)cc(OC)c1O[C@@H]1O[C@H](CO[C@@H]2O[C@H](CO)[C@@H](O)[C@H](O)[C@H]2O)[C@@H](O)[C@H](O)[C@H]1O | inactive | inactive |  |  |
| CC(=O)N(O)CCCCCN1C(=O)CCC1=O | inactive | inactive |  |  |
| CCOc1cn(-c2ccc(F)cc2C)nc1C(=O)Nc1ccc(Oc2ccnc3cc(OC)c(OC)cc23)c(F)c1 | 0.259 µM (active) | 0.651 µM (active) |  |  |
| C=C1[C@H](OC(C)=O)[C@H]2[C@@H](OC(C)=O)[C@](C)(OC(C)=O)C[C@]2(OC(C)=O)C(=O)[C@H](C)/C=C/C(C)(C)C(=O)[C@H](OC(=O)C(C)C)[C@H]1OC(C)=O | inactive | inactive |  |  |
| COC(=O)C1=CO[C@@H](O[C@@H]2O[C@H](CO)[C@@H](O)[C@H](O)[C@H]2O)[C@H]2[C@@H]1C=C[C@]21C=C([C@H](C)OC(=O)/C=C/c2ccc(O[C@@H]3O[C@H](CO)[C@@H](O)[C@H](O)[C@H]3O)cc2)C(=O)O1 | inactive | inactive |  |  |
| COc1cc(C(CO)CO[C@@H]2O[C@H](CO)[C@@H](O)[C@H](O)[C@H]2O)ccc1O (some centres undefined) | inactive | inactive |  |  |
| O=C(OC[C@H]1O[C@H](O[C@]2(CO)O[C@H](CO)[C@@H](O)[C@@H]2O)[C@H](O)[C@@H](O)[C@@H]1O)c1ccccc1 | inactive | inactive |  |  |
| CC[C@H](C)[C@H](NC(=O)[C@H](Cc1ccc(O)cc1)NC(=O)[C@@H](N)C(C)C)C(=O)N[C@@H](Cc1cnc[nH]1)C(=O)N1CCC[C@H]1C(=O)N[C@@H](Cc1ccccc1)C(=O)O |  |  | 98.9% [at 4.97 µM] | 102% [at 4.97 µM] |
| Cc1cc(C(=O)N2Cc3cnn(C)c3Nc3ccccc32)ccc1CNC(=O)N1CCN(Cc2cc(O)cc(O)c2)CC1 | inactive | inactive |  |  |
